Measured values taken from PubChem BioAssay AID651558 (National Center for Advancing Translational Sciences (NCATS), 2012).
Among all 1,200 compounds or so, about 480 (40%) were called active. Roughly 29% stayed inconclusive and do not appear here. The list shows a part of the results. A number with no mark means an inactive call. The call rests on the fitted dose curve; in most records, active means well fitted inhibition curve with a large enough effect; inconclusive means small, poorly fitted or top-dose-only effect; inactive means no such curve, though single readings can be large or run the other way.

Assay: qHTS Assay to Find Inhibitors of Chronic Active B-Cell Receptor Signaling: Hit Validation in Primary Screen; further: nearly all actives have a fitted effect of over 75% in size
Details: ABC-DLBCL IkB-luc/CBR ratio luminescence, 4 h; series mostly up to 46.1 µM; activity change, negative = inhibition: at the top concentration
In short: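 Concentration series (3 nM to 46 uM) tested on TMD8 cells induced with doxycycline for 4 h. Filter-corrected green (IkBa fusion) over red (unfused) luciferase signal; Data were normalised to 10 uM MG-132 and untreated cell wells.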
On the % scale 0 is the no-effect control and ±100 the full control effect; potency means the concentration at half of the fitted maximal effect.

Q: With `COc1cccc(N2CCN(C(=O)c3ccc(CS(=O)c4ccccc4C)o3)CC2)c1` (stereo unspecified) as the compound, how does the Potency read?
A: The Potency was 5.8 µM (active).

Q: With `O=C(CSc1cccc[n+]1[O-])c1ccccc1Br` as the compound, how does the “activity change, negative = inhibition” value read?
A: The value was -17.2%.

Q: With `COc1ccc(CNC(=O)COc2ccc(C(=O)c3ccc(F)cc3)cc2)cc1` as the compound, how does the Potency read?
A: Its Potency is 3.26 µM (active).

Q: With `Cc1cccc(N(C)S(=O)(=O)c2ccc(-c3cnc(C4CC4)o3)cc2)c1` as the compound, how does the Potency read?
A: Its Potency is 1.84 µM (active).

Q: With `CNCc1ccccc1Sc1ccc(O)c(O)c1` as the compound, how does the Potency read?
A: The Potency was 23.1 µM (active).

Q: For `O=C(CCl)Nc1cc(S(=O)(=O)N2CCCCCC2)ccc1Cl`, which Potency is on record?
A: The Potency was 20.6 µM (active).

Q: Which Potency does the source give for `COc1cccc(-c2nnc(Nc3nc4c(F)cccc4s3)o2)c1` here?
A: The Potency was 0.326 µM (active).

Q: Which Potency does the source give for `CNC(=O)[C@H]1O[C@@H](n2cnc3c(NCc4cccc(I)c4)nc(Cl)nc32)[C@H](O)[C@@H]1O` here?
A: The Potency was 2.31 µM (active).

Q: For `COC(=O)C1C(O)=C(C=Nc2cccc3ccccc23)C(=O)CC1(C)C` (stereo unspecified), which Potency is on record?
A: The Potency was 18.4 µM (active).

Q: For `Nc1ccc(C(=O)n2c3ccccc3c3ccccc32)cc1`, which Potency is on record?
A: The Potency was 13 µM (active).

Q: For `O=C(/C=C/c1ccc(-c2ccccc2[N+](=O)[O-])o1)c1ccccc1`, which “activity change, negative = inhibition” value is on record?
A: The value was -8.15%.

Q: For `CCOc1ccc2nc(N3C(=O)CNC3=S)sc2c1`, which “activity change, negative = inhibition” value is on record?
A: The value was 58.1%.

Q: With `CC1=Nc2cc(C(=O)NC3CCCC3)ccc2Sc2ccc(Cl)cc21` as the compound, how does the Potency read?
A: The Potency was 2.59 µM (active).

Q: Which Potency does the source give for `CCOCCOC(=O)c1[nH]c2c(c1C)C(=O)CC(c1ccccc1)C2` (stereo unspecified) here?
A: Its Potency is 1.64 µM (active).

Q: With `COc1ccc(C(=O)Nc2ccc(-n3nncc3-c3ccc(OC)c(OC)c3)cc2)cc1` as the compound, how does the Potency read?
A: Its Potency is 2.06 µM (active).

Q: Which “activity change, negative = inhibition” value does the source give for `NNC(=O)c1[nH]c2ccc(Cl)cc2c1-c1ccccc1` here?
A: The value was -12.8%.

Q: For `Cc1cc(C)cc(C(=O)N2CC(=O)Nc3ccccc32)c1`, which Potency is on record?
A: The Potency was 3.66 µM (active).

Q: With `COc1cc2c(cc1OC)C(C)N(C(=O)c1cc(C)on1)CC2` (stereo unspecified) as the compound, how does the Potency read?
A: Its Potency is 5.8 µM (active).

Q: With `COc1ccc(N/C=C/C(=O)c2cc(OC)c(OC)c(OC)c2)cc1` as the compound, how does the Potency read?
A: Its Potency is 7.31 µM (active).

Q: Which “activity change, negative = inhibition” value does the source give for `CCN(CC)C(=S)NC(=O)c1ccc(F)cc1` here?
A: The value was -2.9%.

Q: For `CCN(CC)c1ccc2cc(-c3nc4ccccc4n3C)c(=O)oc2c1`, which Potency is on record?
A: The Potency was 0.58 µM (active).

Q: Which “activity change, negative = inhibition” value does the source give for `Cc1nc2c(-c3ccccc3)c[nH]n2c(=O)c1Cc1ccccc1` here?
A: Its value is 1.91%.

Q: Which Potency does the source give for `COc1ccc(/C=N/Nc2nccnc2Cl)c(OC)c1` here?
A: Its Potency is 23.1 µM (active).

Q: With `CCOC(=O)COc1cccc2c(=O)n(CC(=O)NCc3ccc(F)cc3)ccc12` as the compound, how does the Potency read?
A: The Potency was 3.26 µM (active).

Q: Which “activity change, negative = inhibition” value does the source give for `COc1ccc(NC(=S)N/N=C/c2ccc(F)c(F)c2)cc1` here?
A: The value was -4.94%.

Q: With `COc1cc(C(=O)NC2CCN(Cc3nnnn3Cc3ccc(F)cc3)CC2)cc(OC)c1OC` as the compound, how does the “activity change, negative = inhibition” value read?
A: Its value is -15.1%.

Q: Which Potency does the source give for `Cc1ccc(COC(=O)c2cc([N+](=O)[O-])ccc2N2CCOCC2)cc1` here?
A: Its Potency is 5.8 µM (active).

Q: For `COc1ccc(-c2c(-c3cc(OC)c(OC)c(OC)c3)noc2C)cn1`, which Potency is on record?
A: The Potency was 20.6 µM (active).

Q: For `C=CCn1c(O)c(N=NC(=S)Nc2ccccc2C)c2cc(S(=O)(=O)N3CCOCC3)ccc21`, which “activity change, negative = inhibition” value is on record?
A: Its value is -8.84%.

Q: For `CN(CC(=O)Nc1ccccc1C(F)(F)F)C(=O)c1ccccc1Sc1ccccc1C#N`, which “activity change, negative = inhibition” value is on record?
A: Its value is -11.6%.

Q: Which Potency does the source give for `CCO[C@H]1OC(C(=O)NCc2nc3ccccc3[nH]2)=C[C@@H](C2CC2)[C@@H]1CCCO` here?
A: The Potency was 18.4 µM (active).

Q: Which Potency does the source give for `Cc1cc(C)n(-c2nc3ccccc3c(=O)n2OCC#N)n1` here?
A: Its Potency is 23.1 µM (active).

Q: For `COc1cc2c(cc1OC)C(c1ccc(OC)c(OC)c1OC)CC(=O)N2` (stereo unspecified), which Potency is on record?
A: The Potency was 23.1 µM (active).

Q: With `Cc1cc2nc(/C=C/c3cccnc3)[nH]c2cc1C` as the compound, how does the Potency read?
A: The Potency was 1.03 µM (active).

Q: For `COC(=O)COc1cccc2c(=O)n(CC(=O)NCc3ccccc3)ccc12`, which Potency is on record?
A: Its Potency is 9.2 µM (active).

Q: For `O=C(CNC(=O)c1ccco1)N=Nc1c(O)n(CCc2ccccc2)c2ccccc12`, which Potency is on record?
A: The Potency was 5.8 µM (active).

Q: For `O=c1cc(-c2ccccc2)[nH]c2ccc(F)cc12`, which Potency is on record?
A: Its Potency is 10.3 µM (active).

Q: For `CC1(C)N=c2ccc([N+](=O)[O-])c(N)c2=[N+]1[O-]`, which “activity change, negative = inhibition” value is on record?
A: The value was 54.3%.

Q: For `COc1cc2c(cc1OC)C(/C(C#N)=N\O)=NC(C)(C)C2`, which “activity change, negative = inhibition” value is on record?
A: The value was 43.9%.

Q: With `S=C(NCCN1CCOCC1)N/N=C/c1cccs1` as the compound, how does the “activity change, negative = inhibition” value read?
A: The value was -5.86%.

Q: Which “activity change, negative = inhibition” value does the source give for `COc1ccc(C2CC(c3ccncc3)=NN2c2ccc(S(N)(=O)=O)cc2)cc1` (stereo unspecified) here?
A: Its value is 112%.

Q: With `C=CCN(CC=C)C(=S)NC(=O)c1ccc(OC)cc1` as the compound, how does the “activity change, negative = inhibition” value read?
A: Its value is 34.1%.

Q: For `O=C(NN=C1CCCC1)c1[nH]c2ccc(Cl)cc2c1-c1ccccc1`, which Potency is on record?
A: The Potency was 13 µM (active).

Q: With `C/C(=N\NC(=S)NC1CCCCC1)c1ccc(C)o1` as the compound, how does the “activity change, negative = inhibition” value read?
A: Its value is -3.17%.

Q: For `NCCNC(=O)Cc1ccc(NC(=O)Cc2ccc(Nc3ncnc4c3ncn4[C@@H]3O[C@H](CO)[C@@H](O)[C@H]3O)cc2)cc1`, which Potency is on record?
A: The Potency was 0.461 µM (active).

Q: For `CC(=O)Nc1ccc(S(=O)(=O)NCC(=O)OC(C)c2ccccc2Cl)cc1` (stereo unspecified), which “activity change, negative = inhibition” value is on record?
A: Its value is -9.59%.

Q: With `CCOc1ccccc1CNS(=O)(=O)c1ccc(-c2cnc(C3CC3)o2)cc1` as the compound, how does the Potency read?
A: The Potency was 7.31 µM (active).

Q: For `Cc1ccc(C(=O)c2cc([N+](=O)[O-])ccc2N2CCOCC2)c(C)c1`, which Potency is on record?
A: Its Potency is 4.61 µM (active).

Q: Which “activity change, negative = inhibition” value does the source give for `O=C(Nc1nnc(SCc2ccc(F)cc2)s1)c1ccccn1` here?
A: The value was 49.8%.

Q: For `Cc1c(C(=O)Oc2cccc3cccnc23)oc2ccccc12`, which “activity change, negative = inhibition” value is on record?
A: The value was -1.8%.

Q: For `CNC(=S)N/N=C(\C)c1ccc(Cl)c(Cl)c1`, which “activity change, negative = inhibition” value is on record?
A: The value was -22%.
